Measurements from PubChem BioAssay AID1159580 (chemical genetic matrix, 2015).
Values joined by “and” are separate entries in the source; they are usually repeats but may differ in a detail not shown here. Identical values can stand only once. Screen size: about 5,500 compounds; about 2,000 (36%) were called active. Roughly 18% stayed inconclusive and do not appear here. Cut-off read from the data, not from the text of the source: active = normalized growth mostly below about 0.91 (no sharp cut-off); inconclusive = no clear call, values can overlap the other calls; inactive = mostly above about 0.92. The list shows a part of the results.

Assay: chemical genetic growth profiling, strain panel (AID 1159580);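 note: tested at 20 µM; growth read once vehicle control cultures reached saturation at 30 °C; 1 = growth at the plate median or of vehicle wells; lower values mean less growth of the strain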
Conditions: growth OD

Measured: normalized growth

CC(C(=O)O)c1cccc(C(=O)c2ccccc2)c1 (stereo not drawn)
inactive: S. cerevisiae deletion strains, locus YJR075W, strain HOC1, active compounds read low 1 and 1.06 | S. cerevisiae deletion strains, locus YKL009W, strain mrt4, active compounds read low 0.982 | S. cerevisiae deletion strains, locus YKL068W, active compounds read low 0.971 | S. cerevisiae deletion strains, locus YKL085W, strain MDH1 (second series), active compounds read low 0.968 | S. cerevisiae deletion strains, locus YKL085W, strain MDH1, active compounds read low 0.968 | S. cerevisiae deletion strains, locus YKL160W, strain elf1, active compounds read low 0.978 | S. cerevisiae deletion strains, locus YKL190W, strain CNB1, active compounds read low 0.994 | S. cerevisiae deletion strains, locus YKR001C, strain vps1, active compounds read low 0.992 | S. cerevisiae deletion strains, locus YKR026C, strain gcn3, active compounds read low 0.984 | S. cerevisiae deletion strains, locus YKR091W, strain srl3, active compounds read low 0.989 | S. cerevisiae deletion strains, locus YLL001W, strain dnm1, active compounds read low 0.984 | S. cerevisiae deletion strains, locus YLL026W, active compounds read low 0.982 | S. cerevisiae deletion strains, locus YLL041C, strain sdh2, active compounds read low 1.01 | S. cerevisiae deletion strains, locus YLR027C, strain aat2, active compounds read low 0.991 | S. cerevisiae deletion strains, locus YLR039C, strain RIC1, active compounds read low 0.993 | S. cerevisiae deletion strains, locus YLR058C, strain SHM2, active compounds read low 0.997 | S. cerevisiae deletion strains, locus YLR102C, strain apc9, active compounds read low 0.974 | S. cerevisiae deletion strains, locus YLR113W, strain HOG1, active compounds read low 1.02 | S. cerevisiae deletion strains, locus YLR221C, strain rsa3, active compounds read low 1.01 | S. cerevisiae deletion strains, locus YLR258W, strain gsy2, active compounds read low 0.987 | S. cerevisiae deletion strains, locus YLR262C, strain YPT6 (second series), active compounds read low 0.987 | S. cerevisiae deletion strains, locus YLR262C, strain YPT6, active compounds read low 0.968 | S. cerevisiae deletion strains, locus YLR268W, strain sec22, active compounds read low 0.972 | S. cerevisiae deletion strains, locus YLR320W, strain mms22, active compounds read low 0.971 | S. cerevisiae deletion strains, locus YLR330W, strain CHS5, active compounds read low 0.985 | S. cerevisiae deletion strains, locus YLR342W, strain FKS1 (second series), active compounds read low 1.01 | S. cerevisiae deletion strains, locus YLR342W, strain FKS1, active compounds read low 1 | S. cerevisiae deletion strains, locus YLR357W, strain rsc2, active compounds read low 0.933 | S. cerevisiae deletion strains, locus YLR370C, strain arc18, active compounds read low 0.979 | S. cerevisiae deletion strains, locus YLR371W, strain rom2, active compounds read low 0.978 | S. cerevisiae deletion strains, locus YLR384C, strain iki3, active compounds read low 0.963 | S. cerevisiae deletion strains, locus YLR418C, strain cdc73, active compounds read low 0.971 | S. cerevisiae deletion strains, locus YML016C, strain PPZ1, active compounds read low 0.996 | S. cerevisiae deletion strains, locus YML032C, strain rad52, active compounds read low 0.996 | S. cerevisiae deletion strains, locus YML120C, strain ndi1, active compounds read low 0.994 | S. cerevisiae deletion strains, locus YML124C, strain tub3, active compounds read low 0.971 | S. cerevisiae deletion strains, locus YMR058W, strain fet3, active compounds read low 0.995 | S. cerevisiae deletion strains, locus YMR078C, strain ctf18, active compounds read low 0.959 | S. cerevisiae deletion strains, locus YMR125W, strain sto1, active compounds read low 0.991 | S. cerevisiae deletion strains, locus YMR129W, active compounds read low 0.981 | S. cerevisiae deletion strains, locus YMR205C, strain PFK2, active compounds read low 0.985 | S. cerevisiae deletion strains, locus YMR223W, strain ubp8, active compounds read low 0.976 | S. cerevisiae deletion strains, locus YMR231W, strain pep5, active compounds read low 0.985 | S. cerevisiae deletion strains, locus YMR307W, strain GAS1, active compounds read low 0.995 | S. cerevisiae deletion strains, locus YNL067W, strain RPL9B, active compounds read low 1.04 | S. cerevisiae deletion strains, locus YNL071W, strain lat1, active compounds read low 0.997 | S. cerevisiae deletion strains, locus YNL175C, strain NOP13, active compounds read low 1.02 | S. cerevisiae deletion strains, locus YNL183C, strain NPR1, active compounds read low 0.955 | S. cerevisiae deletion strains, locus YNL197C, strain WHI3, active compounds read low 0.992 | S. cerevisiae deletion strains, locus YNL209W, strain ssb2, active compounds read low 0.999 | S. cerevisiae deletion strains, locus YNL224C, strain SQS1, active compounds read low 0.997 | S. cerevisiae deletion strains, locus YNL233W, strain BNI4, active compounds read low 1.05 | S. cerevisiae deletion strains, locus YNL248C, strain rpa49, active compounds read low 0.968 | S. cerevisiae deletion strains, locus YNL250W, strain rad50, active compounds read low 0.927 | S. cerevisiae deletion strains, locus YNL271C, strain bni1, active compounds read low 0.956 | S. cerevisiae deletion strains, locus YNL298W, strain CLA4, active compounds read low 0.973 | S. cerevisiae deletion strains, locus YNL307C, strain MCK1, active compounds read low 0.978 | S. cerevisiae deletion strains, locus YNL322C, strain KRE1 (second series), active compounds read low 0.953 | S. cerevisiae deletion strains, locus YNL322C, strain KRE1, active compounds read low 0.994 and 1.03 | S. cerevisiae deletion strains, locus YNR049C, strain mso1, active compounds read low 0.995 | S. cerevisiae deletion strains, locus YNR052C, strain pop2, active compounds read low 0.958 | S. cerevisiae deletion strains, locus YOL006C, strain TOP1, active compounds read low 1.06 | S. cerevisiae deletion strains, locus YOL012C, strain htz1 1.22 | S. cerevisiae deletion strains, locus YOL147C, strain pex11, active compounds read low 0.977 | S. cerevisiae deletion strains, locus YOR001W, strain rrp6, active compounds read low 1 | S. cerevisiae deletion strains, locus YOR061W, strain CKA2, active compounds read low 1 | S. cerevisiae deletion strains, locus YOR069W, strain VPS5, active compounds read low 0.987 | S. cerevisiae deletion strains, locus YOR070C, strain gyp1, active compounds read low 0.985 | S. cerevisiae deletion strains, locus YOR080W, strain dia2, active compounds read low 0.996 | S. cerevisiae deletion strains, locus YOR083W, strain WHI5 (second series), active compounds read low 1.02 | S. cerevisiae deletion strains, locus YOR083W, strain WHI5, active compounds read low 0.918 | S. cerevisiae deletion strains, locus YOR106W, strain vam3, active compounds read low 0.963 | S. cerevisiae deletion strains, locus YOR136W, strain idh2, active compounds read low 0.988 | S. cerevisiae deletion strains, locus YOR144C, strain elg1, active compounds read low 0.98 | S. cerevisiae deletion strains, locus YOR184W, strain ser1, active compounds read low 0.977 | S. cerevisiae deletion strains, locus YOR231W, strain MKK1, active compounds read low 1.04 | S. cerevisiae deletion strains, locus YOR265W, strain rbl2, active compounds read low 0.999 | S. cerevisiae deletion strains, locus YOR270C, strain vph1, active compounds read low 1 | S. cerevisiae deletion strains, locus YOR290C, strain snf2, active compounds read low 0.985 | S. cerevisiae deletion strains, locus YOR316C, strain cot1, active compounds read low 0.968 | S. cerevisiae deletion strains, locus YPL051W, strain arl3, active compounds read low 0.966 | S. cerevisiae deletion strains, locus YPL055C, strain LGE1, active compounds read low 1.1 | S. cerevisiae deletion strains, locus YPL078C, strain atp4, active compounds read low 0.972 | S. cerevisiae deletion strains, locus YPL106C, strain sse1, active compounds read low 0.962 | S. cerevisiae deletion strains, locus YPL240C, strain hsp82, active compounds read low 0.994 | S. cerevisiae deletion strains, locus YPL241C, strain CIN2, active compounds read low 0.993 | S. cerevisiae deletion strains, locus YPL256C, strain CLN2, active compounds read low 1.02 | S. cerevisiae deletion strains, locus YPR119W, strain clb2, active compounds read low 0.963 | S. cerevisiae deletion strains, locus YPR141C, strain kar3, active compounds read low 0.973 | S. cerevisiae deletion strains, locus YPR163C, strain tif3, active compounds read low 0.979 | S. cerevisiae deletion strains, locus YPR167C, strain met16, active compounds read low 0.977 | S. cerevisiae deletion strains, strain wtn01, active compounds read low 0.971 | S. cerevisiae strains, strain wild type, active compounds read low 1
